The results in this text go back to PubChem BioAssay (NCI).

Test systems include K-562 leukemia; MALME-3M melanoma; MDA-MB-231 breast; RXF 393 renal; SF-268 CNS; SF-295 CNS; SF-539 CNS; UACC-257 melanoma; M14 melanoma; HCT-15 colon; HT29 colon; SNB-75 CNS; SNB-19 CNS; U251 CNS; PC-3 prostate; SK-MEL-5 melanoma; UACC-62 melanoma; LOX IMVI melanoma; SK-MEL-28 melanoma; SK-MEL-2 melanoma.
Holding throughout (test): NCI-60 one-dose screen, 48 h (100 = growth as untreated, 0 = no growth, -100 = all killed)
What all share (settings): 10 µM

Compounds without any hit were thinned out: in the full panel of roughly 83,000, 20% have a hit.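 Growth was measured after 48 h exposure to one concentration of compound in 96-well plates. Values under 10 count as active.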 Values without a mark were called inactive. The source made the active and inactive calls.

As to `O=C(Nc1cccc(-n2cc(-c3ccncc3)c(-c3ccc(O)c(Cl)c3)n2)c1)c1cccc(C(F)(F)F)c1`, the growth is 19.3% in the assay with K-562 leukemia; 24.6% with MALME-3M melanoma; -58.9% (active) with MDA-MB-231 breast; -12.4% (active) with RXF 393 renal; 51.7% in the assay with SF-268 CNS; 7.62% (active) in the assay with SF-295 CNS. The growth in the assay with SF-539 CNS is 27.4%; in the assay on UACC-257 melanoma, 33.3%; in the assay with M14 melanoma, 28.4%; in the assay on HCT-15 colon it was 23.8%; in the assay on HT29 colon, 31.8%; in the assay on SNB-75 CNS, 39.4%. The growth was 69.7% with SNB-19 CNS; -27.9% (active) in the assay on U251 CNS; 21% in the assay on PC-3 prostate; 34.6% with SK-MEL-5 melanoma; 37.9% with UACC-62 melanoma; 33% in the assay on LOX IMVI melanoma. Further, the growth in the assay on SK-MEL-28 melanoma is 43.9%.

With `O=C(CCCCC(=O)Nc1ccc2c(c1)/C(=C/c1ccc[nH]1)C(=O)N2)NO`, the growth with K-562 leukemia is 85%; in the assay on MALME-3M melanoma, 17.5%; with MDA-MB-231 breast it was 94.4%; in the assay with RXF 393 renal, 76.8%; with SF-268 CNS it was 76.2%; in the assay on SF-295 CNS, 102%. The growth in the assay with SF-539 CNS was 81.1%; in the assay with UACC-257 melanoma, 70.6%; in the assay on M14 melanoma it was 58.6%; in the assay with HCT-15 colon, 96.2%; in the assay with HT29 colon, 68.7%; in the assay with SNB-75 CNS, 47.7%. Also, the growth with SNB-19 CNS is 83%; in the assay with U251 CNS it was 69.3%; in the assay with PC-3 prostate, 80.1%; with SK-MEL-5 melanoma, 65%; with UACC-62 melanoma, 68.5%; with LOX IMVI melanoma, 94.4%. Besides, the growth in the assay on SK-MEL-28 melanoma was 60.4%; with SK-MEL-2 melanoma it was 59.4%.

As for `O=C1/C(=C/c2ccc(Cl)cc2)SC(=Nc2ccc(Cl)cc2)N1Cc1nc2ccccc2[nH]1`, the growth in the assay with K-562 leukemia was 58.2%; with MALME-3M melanoma it was 48.9%; in the assay with MDA-MB-231 breast, 59.2%; in the assay with RXF 393 renal, 91.5%; with SF-268 CNS, 74.4%; in the assay with SF-295 CNS, 68.2%. Besides, the growth is 101% in the assay with SF-539 CNS; 87.2% with UACC-257 melanoma; 92.4% in the assay on M14 melanoma; 64.1% with HCT-15 colon; 97% in the assay on HT29 colon; 27.1% in the assay on SNB-75 CNS. Further, the growth in the assay on SNB-19 CNS is 75%; in the assay with U251 CNS, 76.2%; with PC-3 prostate, 41.6%; in the assay on SK-MEL-5 melanoma, 81.3%; in the assay on UACC-62 melanoma, 64.6%; in the assay with LOX IMVI melanoma, 78%. The growth in the assay on SK-MEL-28 melanoma is 92.6%; in the assay with SK-MEL-2 melanoma it was 88.4%.

In the case of `COc1cc(-c2cc(-c3cc4c([nH]c5ccccc54)c(-c4cc(OC)c(OC)c(OC)c4)n3)cc(-c3ccccc3)n2)cc(OC)c1OC`, the growth was 16.7% in the assay on K-562 leukemia; 58.3% in the assay on MALME-3M melanoma; 45.6% in the assay on MDA-MB-231 breast; 72.6% with RXF 393 renal; 78.7% in the assay on SF-268 CNS; 26.8% with SF-295 CNS. In addition, the growth is 66% in the assay on SF-539 CNS; 89% with UACC-257 melanoma; 50.9% in the assay with M14 melanoma; 51.6% in the assay on HCT-15 colon; 44.4% with HT29 colon; 36.2% with SNB-75 CNS. The growth with SNB-19 CNS was 66%; in the assay with U251 CNS it was 62.1%; with PC-3 prostate, 48.3%; in the assay with SK-MEL-5 melanoma, 40.1%; with UACC-62 melanoma, 40%; in the assay on LOX IMVI melanoma, 59.5%. The growth in the assay on SK-MEL-28 melanoma is 62.5%; with SK-MEL-2 melanoma, 46%.

For `CCOC(=O)N1C/C(=C/c2ccc(Cl)cc2)C(=O)/C(=C/c2ccc(Cl)cc2)C1`, the growth was 3.7% (active) in the assay with K-562 leukemia; 84.9% in the assay on MALME-3M melanoma; 68.3% with MDA-MB-231 breast; 47.4% with RXF 393 renal; 52.3% in the assay on SF-268 CNS; 44.2% in the assay on SF-295 CNS. Besides, the growth was 98% in the assay with SF-539 CNS; 94.2% in the assay with UACC-257 melanoma; 57.1% with M14 melanoma; 34.3% in the assay with HCT-15 colon; -40% (active) with HT29 colon; 66% in the assay on SNB-75 CNS. For the same compound, the growth in the assay with SNB-19 CNS is 77.3%; in the assay with U251 CNS it was 12.1%; in the assay on PC-3 prostate it was 49.4%; in the assay on SK-MEL-5 melanoma, 88.1%; with UACC-62 melanoma it was 67.6%; with LOX IMVI melanoma, -56.8% (active). Further, the values for the growth in the assay on SK-MEL-28 melanoma and in the assay on SK-MEL-2 melanoma were 105% and 84.7%, respectively.

In the case of `CCCCCCCC(C)NCCO` (centres undefined), the growth in the assay with K-562 leukemia is 103%; in the assay on MALME-3M melanoma it was 107%; in the assay on MDA-MB-231 breast, 123%; with RXF 393 renal it was 105%; in the assay with SF-268 CNS, 106%; in the assay with SF-295 CNS it was 90%. The growth in the assay on SF-539 CNS is 105%; in the assay with UACC-257 melanoma it was 90.8%; in the assay on M14 melanoma it was 105%; in the assay with HCT-15 colon it was 116%; in the assay with HT29 colon it was 103%; in the assay with SNB-75 CNS, 99.4%. Moreover, the growth in the assay on SNB-19 CNS was 109%; in the assay on U251 CNS it was 108%; in the assay with PC-3 prostate, 105%; in the assay with SK-MEL-5 melanoma it was 101%; with UACC-62 melanoma, 113%; in the assay with LOX IMVI melanoma it was 92.8%. For the same compound, the results for the growth in the assay on SK-MEL-28 melanoma and with SK-MEL-2 melanoma were 112% and 106%, respectively.

On to `COc1ccc(OC)c(/C=C/c2nc(SCc3ccccc3)n(-c3ccc(Cl)cc3)n2)c1`, for which the growth is 18.2% with K-562 leukemia; 34.9% in the assay with MALME-3M melanoma; 67.1% in the assay with MDA-MB-231 breast; 82.8% in the assay on RXF 393 renal; 57.7% in the assay on SF-268 CNS; -15.4% (active) in the assay with SF-295 CNS. For the same compound, the growth was 44.2% with SF-539 CNS; 74% in the assay on UACC-257 melanoma; 14.1% in the assay with M14 melanoma; 34% in the assay with HCT-15 colon; 63.1% in the assay on HT29 colon; 59.6% in the assay on SNB-75 CNS. Also, the growth with SNB-19 CNS was 61.4%; in the assay on U251 CNS it was 38.7%; in the assay on PC-3 prostate, 35.6%; with SK-MEL-5 melanoma it was 45.2%; with UACC-62 melanoma, 33.9%; in the assay with LOX IMVI melanoma it was 32.4%. Further, the growth in the assay on SK-MEL-28 melanoma is 71.5%; in the assay with SK-MEL-2 melanoma, 69.2%.

`COc1cc(Nc2ncnc(Nc3ccc4c(n3)NC(=O)C(C)(C)O4)n2)cc(OC)c1OC`: the growth in the assay with K-562 leukemia was 34.6%; in the assay with MALME-3M melanoma it was 28.2%; with MDA-MB-231 breast it was 3.82% (active); with RXF 393 renal, -86.6% (active); in the assay with SF-268 CNS, -21% (active); with SF-295 CNS it was 19.6%. Besides, the growth in the assay with SF-539 CNS is -59.3% (active); in the assay on UACC-257 melanoma, 30.2%; in the assay on M14 melanoma, 40%; with HCT-15 colon, 22.9%; in the assay with HT29 colon it was -12.6% (active); in the assay on SNB-75 CNS it was -80.3% (active). Moreover, the growth in the assay on SNB-19 CNS is 31.1%; in the assay on U251 CNS, 15.9%; in the assay with PC-3 prostate, 25.5%; in the assay with SK-MEL-5 melanoma it was 48.2%; with UACC-62 melanoma, 20.3%; in the assay with LOX IMVI melanoma, -27% (active). The growth in the assay with SK-MEL-28 melanoma was 51.2%; in the assay with SK-MEL-2 melanoma, 46.5%.
